Among all 420,000 compounds or so, about 64,000 (15%) were called active. About 27% were inconclusive and are not listed. Calls come from the whole dose curve; as a rule, active = well fitted inhibition curve with a large enough effect; inconclusive = small, poorly fitted or top-dose-only effect; inactive = flat fitted curve, though single readings scatter. These entries were drawn from the full list. Entries that show only a call come without a potency.
Assay: qHTS for Inhibitors of human tyrosyl-DNA phosphodiesterase 1 (TDP1): qHTS in cells in absence of CPT; note: nearly all actives have a fitted effect of over 55% in size
Settings: DT40 Tdp1-/- hTDP1 cells, no CPT, ATP luminescence, 48 h; activity change, negative = growth inhibition: at 46.2 µM (top of the series)
Outline: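 Camptothecin absent (DMSO only). Human TDP1-complemented DT40 knockout cells, 400 cells/well, 37 °C for minimum 48 hr; ATP measured via CellTiter-Glo, 30 min dark incubation, luminescence.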
Potency is the fitted concentration of half-maximal effect.

| SMILES | Potency |
| --- | --- |
| CO[C@H]1[C@H](NC(=O)C(C)C)c2ccccc2C12CCN(Cc1cnc(N(C)C)s1)CC2 | inactive |
| CCCOc1ccc(-c2cccc(NS(=O)(=O)c3ccccc3)c2)nn1 | 23.1 µM (active) |
| COc1cn(CC(=O)Nc2cccc(C)c2C)c(CN2CCCCC2)cc1=O | inactive |
| O=C(Nc1ccon1)c1nc[nH]c1C(=O)NCc1ccccc1 | inactive |
| Cc1nc2ccc(NC(=O)c3cccc(S(=O)(=O)N4CCOCC4)c3)cc2s1 | 20.6 µM (active) |
| O=c1[nH]c(CN2CCOCC2)nc2cc(Cl)ccc12 | inactive |
| COc1ccccc1N1CCN(c2ncnc3onc(-c4ccc(F)cc4)c23)CC1 | 18.4 µM (active) |
| O=C1CCCCN1CCCC(=O)N1CCCC(Nc2ccc(F)cc2)C1 (centres undefined) | inactive |
| Nc1nc(NCc2ccccc2)n(-c2ccccc2)n1 | inactive |
| CCCCCCCCCCOC(=O)C[N+](C)(C)CC1CCCCC1O (centres undefined) | inactive |
| COc1ccc(-c2c(C)nn3c(N4CCC(C(=O)NCCC(C)C)CC4)cc(C)nc23)cc1OC | inactive |
| CCC(C)(C)NC(=O)C(c1ccc(O)cc1)N(C(=O)Cn1nnc2ccccc21)c1ccc(NC(C)=O)cc1 (centres undefined) | inactive |
| O=C(NCCc1ccccc1)c1cnc2sc(N3CCCC3)nn2c1=O | 20.6 µM (active) |
| CC(C)c1ccc(S(=O)(=O)NC2CCCC2)cc1 | inactive |
| O=C(Cn1c[n+](CC(=O)c2ccc([N+](=O)[O-])cc2)cn1)c1ccc([N+](=O)[O-])cc1 | 20.6 µM (active) |
| Cc1occc(=O)c1OCc1c(Cl)cccc1Cl | inactive |
| C/C(=N/NC(=O)CC(=O)N/N=C(\C)c1ccc([N+](=O)[O-])cc1)c1ccc([N+](=O)[O-])cc1 | inactive |
| CCC(C)(NC(=O)c1ccccn1)C(=O)NC1CCCCC1 (centres undefined) | inactive |
| Cc1ccccc1NC(=O)C1CCN(C(=O)NC2CCCCC2)CC1 | inactive |
| CCOC(=O)c1ccc(NC(=O)CCn2c(=O)oc3ccccc32)cc1 | inactive |
| COc1ccc(/C=N/Nc2cc(N3CCOCC3)nc(C)n2)c(OC)c1 | 20.6 µM (active) |
| Cc1ccc(CCn2c3c(c4ccccc42)CN(C)CC3)cn1 | inactive |
| CCc1ccc(NC(=O)CS(=O)CC(=O)N2CCN(c3ccccc3F)CC2)cc1 (centres undefined) | inactive |
| CCOc1ccc(N2C(=O)CN(c3cccc4ccccc34)C2=S)cc1 | inactive |
| COc1ccc(NC(=O)C2=C(C)NC(=O)NC2c2ccccc2[N+](=O)[O-])cc1 (centres undefined) | inactive |
| CN1CCN(c2ccccc2NC(=O)COc2ccc(C3CCCCC3)cc2)CC1 | 16.4 µM (active) |
| Cc1ccc(S(=O)(=O)N(Cc2cccc([N+](=O)[O-])c2)C(=O)N2CCN(C)CC2)cc1 | inactive |

| SMILES | Potency |
| --- | --- |
| Cc1ccc(C(=O)COC(=O)CCN2C(=O)C3C4CC(C(Br)C4Br)C3C2=O)cc1 (centres undefined) | inactive |
| Cc1cc(=O)oc(C)c1C(=O)N1CCCCC1 | inactive |
| Cn1c(NCc2cccnc2)nc2cc(-c3ccc(F)cc3)sc2c1=O | inactive |
| CN(c1ccc(OCC(=O)OCC(=O)Nc2cccc([N+](=O)[O-])c2)cc1)S(=O)(=O)c1ccc(F)cc1 | inactive |
| COc1cc2nc(N3CCCN(C)CC3)nc(NC3CC3)c2cc1OC | 10 µM (active) |
| Cc1ccc(-n2ncc3c(=O)n(Cc4cccc(C(F)(F)F)c4)cnc32)cc1C | inactive |
| Cc1ccc(-c2cc(C(=O)N/N=C/C=C/c3ccccc3)n[nH]2)o1 | inactive |
| COC(=O)c1cc(C)sc1NC(=O)CC1Nc2ccccc2NC1=O (centres undefined) | inactive |
| Cc1cc(NC(=O)c2cccc(N3C(=O)CCC3=O)c2)no1 | inactive |
| CCOc1ccc(S(=O)(=O)NCCSc2ccccc2)cc1 | inactive |
| COc1cc(C2NC(=O)NC(c3ccccc3)=C2C(C)=O)c(Br)cc1OCC(N)=O (centres undefined) | inactive |
| COc1ccc(CCNC(=O)c2cnc3sc(N4CCCCCC4)nn3c2=O)cc1OC | 8.2 µM (active) |
| N#Cc1c(C(F)(F)F)cc(-c2ccccc2)nc1SCC(=O)N1CCOCC1 | inactive |
| CC1CCCCN1CC(=O)N1CCCc2c1c(=O)oc1ccc(OCc3ccccc3)cc21 (centres undefined) | 4.61 µM (active) |
| FC(F)(F)c1cccc(Nc2ncnc3ccccc23)c1 | 18.4 µM (active) |
| COCCNC(=O)c1cc2c(Br)ccc(Br)c2nc1N | inactive |
| O=C(Nc1ccc(C2CC2(Cl)Cl)cc1)c1cccc([N+](=O)[O-])c1 (centres undefined) | 18.4 µM (active) |
| CC(=O)c1ccccc1NC(=O)C1CC(=O)N(c2ccc3c(c2)OCCO3)C1 (centres undefined) | inactive |
| Cc1ccc(C)c(Cn2c(=O)n(CCC(=O)NCc3ccc4c(c3)OCO4)c(=O)c3sccc32)c1 | inactive |
| CNc1cnc(-c2cc(OC)c(OC)c(OC)c2)cn1 | inactive |
| COc1ccc(CC(N)C(=O)NC2C(O)[C@H](n3cnc4c(N(C)C)ncnc43)O[C@@H]2CO)cc1 (some centres undefined) | 22.1 µM (active) |
| NCCCCCC(=O)N/N=C/c1ccc2nccnc2c1 | inactive |
| CC(C)(C)c1cc(=O)n2c(nc3ccccc32)[nH]1 | inactive |
| CN(Cc1ccccc1)C(=O)c1cn(C)c2ccc(S(=O)(=O)N3CCCCC3)cc2c1=O | inactive |
| O=C(CNS(=O)(=O)c1ccc2ccccc2c1)Nc1ccc(F)c(F)c1F | inactive |
| CCCCC(CCC(=O)Nc1ccc(C(=O)OCC)cc1)C(=O)O (centres undefined) | inactive |
| CCOc1ccccc1CNC(=O)C1CCCN(S(=O)(=O)c2ccc3c(ccn3C)c2)C1 (centres undefined) | 16.4 µM (active) |

| SMILES | Potency |
| --- | --- |
| CCc1nnc(NC(=O)c2ccc(S(=O)(=O)NC3CCCCC3)cc2)s1 | inactive |
| O=C(Nc1ccc(NC(=O)c2ccc3c(c2)OCO3)cc1)c1cccc(Cl)c1 | inactive |
| COc1ccc([N+](=O)[O-])cc1-c1nc2ccccc2nc1-c1ccccc1 | inactive |
| Cc1ccc(CNC(=O)CSc2c3c(nc4cc(Cl)ccc24)CCCC3)cc1 | 14.6 µM (active) |
| O=C(Cc1csc(Nc2nc(=S)[nH]c3ccccc23)n1)NCCCN1CCN(c2cccc(Cl)c2)CC1 | 9.2 µM (active) |
| O=CN1CCN(C(=O)c2ccc(Br)o2)CC1 | inactive |
| CCCCC(O)(CCCC)C(=O)NN(C(=O)CCl)c1ccccc1 | 20.6 µM (active) |
| CC(=O)NCCn1c(SCC(=O)Nc2ccc(C)cc2)nc2ccccc2c1=O | inactive |
| COc1ccc2cc(C(=O)NCC3CCCO3)[nH]c2c1 (centres undefined) | inactive |
| COc1ccc(S(=O)(=O)N2CCC(C(=O)N3CCCC3)CC2)cc1C | inactive |
| CCC(CC)C(=O)Nc1c2c(nn1-c1ccc(C)cc1)CS(=O)(=O)C2 | inactive |
| CCCCN(C=O)c1c(CC)nc2c(OCCC3CCCCC3)cccn12 | 9.2 µM (active) |
| CCOc1ccc(NC(=O)CN(C)C(=O)CSc2ccccc2)cc1OCC | inactive |
| COc1cc([N+](=O)[O-])ccc1NC(=O)COC(=O)CCOc1ccc(C)cc1 | 6.51 µM (active) |
| CCCCn1c(=N)c(S(=O)(=O)c2ccccc2)cc2c(=O)n3cccc(C)c3nc21 | inactive |
| CCn1c(=S)[nH]c2cc(S(=O)(=O)N3CCOCC3)ccc21 | inactive |
| COc1ccc(C2OCC3(CO2)SC(=O)NC3=O)cc1OC (centres undefined) | inactive |
| CC(=O)Nc1ccc(S(=O)(=O)Oc2ccc(/C=N/N=C3/NC(=O)C(CC(=O)O)S3)cc2)cc1 (centres undefined) | inactive |
| NS(=O)(=O)c1ccc2nc(NC(=O)C3=COCCO3)sc2c1 | inactive |
| CC(C)C(=O)N1CCN(CCN=CC2=C(O)CC(c3ccco3)CC2=O)CC1 (centres undefined) | inactive |
| CCOc1ccc(CC(=O)NCCc2csc3nc(-c4ccccc4F)nn23)cc1 | inactive |
| O=C(NCc1ccc(F)cc1)C1CCC(CNc2c(N3CCOCC3)c(=O)c2=O)CC1 (centres undefined) | inactive |
| COC(=O)c1ccc(NC(=O)C23CC4CC(C2)CC(n2cnc(Cl)n2)(C4)C3)cc1 | 16.4 µM (active) |
| CC(NC(=O)c1ccccc1SCC(=O)N1CCCC1)c1ccccc1 (centres undefined) | inactive |
| O=C(NCc1ccccc1)C1CNCC(C(=O)NCc2ccccc2)C1 (centres undefined) | inactive |

From PubChem BioAssay AID686978 (National Center for Advancing Translational Sciences (NCATS), 2013)
